Data published in PubChem BioAssay (Tox21).
“And” between values parts separate entries of the source, which are not always exact repeats. Equal entries are not always repeated. Inconclusive results are not listed. Where a call stands in place of a potency, no number is given. A structure can be active in one record and inactive in another. The source made the active and inactive calls. The call rests on the fitted dose curve; in most records, active means well fitted curve in the direction sought with a large enough effect in the repeat runs; inconclusive means weak or mixed curves; inactive means no such curve, though single readings can be large; an effect the other way counts as inactive or inconclusive.

Columns and labels:
[1] = A CellTox Green Cytotoxicity Assay to monitor cytotoxicity in HepG2 cells - 0 hour (AID 1224882); further: nearly all actives have a fitted effect of over 35% in size
In short: (§1)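 Continuous culture of HepG2 cells with a membrane-impermeant DNA dye; rising fluorescence marks dead cells. Compound exposure lasted up to 40 h at 37 C, with reads every 8 h from 0 h.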

[2] = A CellTox Green Cytotoxicity Assay to monitor cytotoxicity in HepG2 cells - 32 hour (AID 1224883); further: nearly all actives have a fitted effect of over 50% in size
In short: as §1

[3] = A CellTox Green Cytotoxicity Assay to monitor cytotoxicity in HEK293 cells - 8 hour (AID 1224884); further: nearly all actives have a fitted effect of over 35% in size
In short: (§2)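 Each value comes from one timepoint of a single continuous run in which HEK293 cells with CellTox Green were exposed to compound for up to 40 h at 37 C, dye fluorescence rising with cell death.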

[4] = qHTS RealTime-Glo MT Cell Viability Assay in HepG2 cells - 16 hour (AID 1224885); further: nearly all actives have a fitted effect of over 50% in size
In short: (§3)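 Compound treatment began 5 h after plating HepG2 cells (600/well) with NanoLuc luciferase and prosubstrate. Plates stayed at 37 C for 40 h; luminescence was captured at six time points, 0 h through 40 h.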

[5] = qHTS RealTime-Glo MT Cell Viability Assay in HEK293 cells - 24 hour (AID 1224886); further: nearly all actives have a fitted effect of over 50% in size
In short: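 Quantitative high-throughput screen of the Tox21 10K library in HEK293: cells and RealTime-Glo reagents plated together, compound added at 5 h, luminescence monitored through 40 h at 37 C.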

[6] = qHTS RealTime-Glo MT Cell Viability Assay in HEK293 cells - 8 hour (AID 1224887); further: nearly all actives have a fitted effect of over 50% in size
In short: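 qHTS format; HEK293 cells with NanoLuc/prosubstrate reagent, 37 C/5% CO2 for 5 h pre-dosing; compounds 23 nL in DMSO; luminescence at each time point reflects viable cells.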

[7] = A CellTox Green Cytotoxicity Assay to monitor cytotoxicity in HEK293 cells - 16 hour (AID 1224888); further: nearly all actives have a fitted effect of over 35% in size
In short: as §2

[8] = qHTS RealTime-Glo MT Cell Viability Assay in HepG2 cells - 0 hour (AID 1224889); further: nearly all actives have a fitted effect of over 50% in size
In short: as §3

[9] = A CellTox Green Cytotoxicity Assay to monitor cytotoxicity in HepG2 cells - 8 hour (AID 1224890); further: nearly all actives have a fitted effect of over 45% in size
In short: as §1

[10] = qHTS assay to identify small molecule antagonists of the estrogen receptor alpha (ER-alpha) signaling pathway using the BG1 cell line in the presence of 0.1 nM 17-beta-estradiol - cell viability counter screen (AID 1259241); further: nearly all actives have a fitted effect of over 40% in size
In short: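 Cytotoxicity counter-screen: live-cell protease activity measured by fluorescence (30 min reagent step) in the same wells. Cells were VM7Luc4E2 with endogenous ER-alpha and ERE-driven luciferase, treated 22 hr at 37C alongside 0.1 nM 17beta-estradiol final.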
Potency means the concentration at half of the fitted maximal effect.

SMILES | Potency [1] | Potency [2] | Potency [3] | Potency [4] | Potency [5] | Potency [6] | Potency [7] | Potency [8] | Potency [9] | Potency [10]
CC(=O)OCCOCCOCCOC(C)=O | inactive | inactive | inactive | inactive | inactive | inactive | inactive | inactive | inactive | inactive
CC(C)(C)NCC(O)COc1ccccc1OCC1CCCO1 (stereo not given) | inactive | inactive | inactive | inactive | – | inactive | inactive | inactive | inactive | –
CC(=O)O[C@]1(C(C)=O)CC[C@H]2[C@@H]3C[C@H](C)C4=CC(=O)CC[C@]4(C)[C@H]3CC[C@@]21C | inactive and 37.9 nM (active) | inactive | inactive | inactive | 15.5 µM (active) | inactive | inactive | 174 nM (active) and 301 nM (active) | inactive | inactive
c1ccc2c(c1)-c1cccc3c1c-2cc1ccccc13 | inactive | inactive | inactive | inactive | – | inactive | inactive | inactive | inactive | –
O | inactive | inactive | inactive | inactive | inactive | inactive | inactive | inactive | – | inactive
CC1=CC(=O)c2ccccc2C1=O | inactive | 43.6 µM (active) and 26.8 µM (active) | 21.9 µM (active) and 23.9 µM (active) | 43.6 µM (active) | – | 7.76 µM (active) and 16.9 µM (active) | 21.9 µM (active) and 26.8 µM (active) | inactive | 54.9 µM (active) and 23.9 µM (active) | 48.6 µM (active)
CCC(=O)/C=C/C1C(C)=CCCC1(C)C (stereo not given) | inactive | inactive | 39 µM (active) and inactive | inactive | inactive | inactive | – | inactive | inactive | –
COc1ccc(COC(C)=O)cc1 | inactive | inactive | inactive | inactive | – | inactive | inactive | inactive | inactive | –
O=Cc1ccc(Cl)cc1 | inactive | inactive | inactive | inactive | inactive | inactive | inactive | inactive | inactive | inactive
O=C(OCc1ccccc1)c1ccc(O)cc1 | inactive | 49 µM (active) and inactive | inactive | inactive | inactive | inactive | inactive | inactive | inactive | inactive
COc1nc(C)nc(Cl)c1NC1=NCCN1 | inactive | inactive | inactive | inactive | inactive | inactive | inactive | inactive | inactive | inactive
C=CS(=O)(=O)O | inactive | inactive | inactive | inactive | inactive | inactive | inactive | inactive | – | inactive
Cc1cc(C(C)(C)C)c(O)c(C(C)(C)C)c1 | inactive | inactive | inactive | inactive | inactive | inactive | inactive | inactive | inactive | inactive
CCC(C)(Oc1ccc(C2(c3ccc(OC(C)(CC)C(=O)O)cc3)CCCCC2)cc1)C(=O)O (stereo not given) | inactive | inactive | inactive | inactive | inactive | inactive | inactive | inactive | – | inactive
CO[Si](OC)(OC)c1ccccc1 | inactive | inactive | inactive | inactive | inactive | inactive | inactive | inactive | – | inactive
CCC[C@H](N[C@@H](C)C(=O)N1[C@H](C(=O)O)C[C@@H]2CCCC[C@@H]21)C(=O)OCC | inactive | inactive | inactive | inactive | inactive | inactive | inactive | inactive | – | inactive
CC(=O)OCC1=C(C(=O)O)N2C(=O)[C@@H](NC(=O)Cc3cccs3)[C@H]2SC1 | inactive | inactive | inactive | inactive | inactive | inactive | inactive | inactive | – | inactive
Cc1scc2c1N(C(=O)CN1CCN(C)CC1)c1ccccc1NC2=O | inactive | inactive | inactive | inactive | inactive | inactive | inactive | inactive | – | inactive
COC(c1ccccc1)(c1ccccc1)[C@H](Oc1nc(C)cc(C)n1)C(=O)O | inactive | inactive | inactive | inactive | inactive | inactive | inactive | inactive | – | inactive
C=C(C)C1CC=C(C)C(OC(C)=O)C1 (stereo not given) | inactive | inactive | inactive | inactive | – | inactive | inactive | inactive | – | –
CC(C)CCCCCCc1ccc(O)cc1 | inactive | 19.8 µM (active) and 43.6 µM (active) | 39.6 µM (active) | inactive | – | 19.8 µM (active) | 39.6 µM (active) and 38.9 µM (active) | inactive | 25 µM (active) and 43.6 µM (active) | –
Nc1nc(=S)c2[nH]cnc2[nH]1 | inactive | inactive | inactive | inactive | 21.9 µM (active) | inactive | inactive | inactive | inactive | inactive
Cc1cc(Cc2cc(C)cc(C(C)(C)C)c2O)c(O)c(C(C)(C)C)c1 | inactive | 43.9 µM (active) and 43.6 µM (active) | 49.2 µM (active) and inactive | 43.9 µM (active) and 43.6 µM (active) | 12.4 µM (active) and 15.5 µM (active) | 15.6 µM (active) and 19.5 µM (active) | 49.2 µM (active) | inactive | – | inactive
CC(C)(c1ccccc1)c1ccc(Nc2ccc(C(C)(C)c3ccccc3)cc2)cc1 | inactive | inactive | inactive | inactive | inactive | inactive | inactive | inactive | – | inactive

SMILES | Potency [1] | Potency [2] | Potency [3] | Potency [4] | Potency [5] | Potency [6] | Potency [7] | Potency [8] | Potency [9] | Potency [10]
CCCCCCCCCCCC[N+](C)(C)C | inactive | 43.5 µM (active) and 49 µM (active) and 43.6 µM (active) | inactive | inactive | 4.89 µM (active) | inactive | inactive | inactive | inactive | inactive
c1ccc2n[nH]nc2c1 | inactive | inactive | 9.5 µM (active) and inactive | inactive | inactive | inactive | inactive | inactive | inactive | inactive
CCc1cc(C(C)(C)C)c(O)c(C(C)(C)C)c1 | inactive | inactive | inactive | inactive | inactive | inactive | – | inactive | – | inactive
CC[C@@H](N)CO | inactive | inactive | inactive | inactive | – | inactive | inactive | inactive | inactive | –
COC(=O)c1cccc(C(=O)OC)c1 | inactive and 38.9 µM (active) | inactive and 24.5 µM (active) | inactive and 43.6 µM (active) | inactive | inactive | inactive | – | inactive | inactive and 43.6 µM (active) | inactive
C1COC(NC(C2CC2)C2CC2)=N1 | inactive | inactive | inactive | inactive | inactive | inactive | inactive | inactive | – | inactive
Oc1c(Cl)cc(Cl)cc1Sc1cc(Cl)cc(Cl)c1O | inactive and 43.6 µM (active) | 44.4 µM (active) and 43.6 µM (active) and inactive | inactive and 43.6 µM (active) | inactive | 21.9 µM (active) | inactive | – | inactive | inactive and 43.6 µM (active) | inactive
CCCCN(CCO)CCCC | inactive | inactive | inactive | inactive | inactive | inactive | inactive | inactive | – | inactive
CNCCC(Oc1ccc(C(F)(F)F)cc1)c1ccccc1 (stereo not given) | inactive | 48.4 µM (active) and 16.9 µM (active) | 26.8 µM (active) | – | – | – | 23.9 µM (active) | – | – | inactive
O=C(Cl)c1cccc(C(=O)Cl)c1 | inactive | inactive | inactive | inactive | – | inactive | inactive | inactive | – | inactive
C/C=C/c1ccc(OCC)c(O)c1 | inactive | inactive | inactive | inactive | – | inactive | inactive | inactive | – | inactive
CCOc1ccccc1C(N)=O | inactive | inactive | inactive | inactive | – | inactive | inactive | inactive | – | inactive
Nc1nc2ccccc2[nH]1 | inactive | inactive | inactive | inactive | – | inactive | inactive | inactive | inactive | inactive
NC12CC3CC(CC(C3)C1)C2 | inactive | inactive | inactive | inactive | – | inactive | inactive | inactive | inactive | inactive
Nc1cc(Cl)c(-c2cc(Cl)c(N)cc2Cl)cc1Cl | inactive | 17.4 µM (active) and 54.9 µM (active) | inactive | – | 11 µM (active) | inactive | inactive | inactive | inactive | –
CCc1ccc(C(c2ccc(CC)cc2)C(Cl)Cl)cc1 | inactive | inactive | inactive | inactive | – | inactive | inactive | inactive | inactive | inactive
c1cnc2cc3c(cc2n1)C1CNCC3C1 | inactive | inactive | inactive | inactive | – | inactive | inactive | inactive | inactive | inactive
Cc1cccc([N+](=O)[O-])c1C(=O)O | inactive | inactive | inactive | inactive | – | inactive | inactive | inactive | inactive | inactive
CCOC(=O)C(C)C(C)=O (stereo not given) | inactive | inactive | inactive | inactive | – | inactive | inactive | inactive | inactive | inactive
CC(=O)CC(C)=O | inactive | inactive | inactive | inactive | – | inactive | inactive | inactive | – | inactive
NCCCCCC(=O)O | inactive | inactive | inactive | inactive | – | inactive | inactive | inactive | inactive | inactive
CCCCCC(=O)O[C@]1(C(C)=O)CC[C@H]2[C@@H]3CCC4=CC(=O)CC[C@]4(C)[C@H]3CC[C@@]21C | inactive | inactive | inactive | – | 24.4 µM (active) | inactive | inactive | 4.34 µM (active) | – | inactive
Clc1ccc2c(c1)C(N1CCNCC1)=Nc1ccccc1O2 | inactive | 49 µM (active) and 26.8 µM (active) | inactive | – | 43.6 µM (active) and 26.8 µM (active) | inactive | – | – | inactive | –
